TSHR antagonist: human thyrotropin receptor antagonism. P16473. TSHR-expressing cells, TSH-stimulated cAMP HTRF, 2 h; hits give low values. activity change, negative = inhibition, % at 11.5 µM. 330,000 compounds, 0.2% hits. AID 504810;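 active = activity change below a set negative limit, meaning inhibition stronger than a set level, cut at about -70% in these data; inconclusive = activity change between two set negative limits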
Target sequence (P16473 whole entry, looked up): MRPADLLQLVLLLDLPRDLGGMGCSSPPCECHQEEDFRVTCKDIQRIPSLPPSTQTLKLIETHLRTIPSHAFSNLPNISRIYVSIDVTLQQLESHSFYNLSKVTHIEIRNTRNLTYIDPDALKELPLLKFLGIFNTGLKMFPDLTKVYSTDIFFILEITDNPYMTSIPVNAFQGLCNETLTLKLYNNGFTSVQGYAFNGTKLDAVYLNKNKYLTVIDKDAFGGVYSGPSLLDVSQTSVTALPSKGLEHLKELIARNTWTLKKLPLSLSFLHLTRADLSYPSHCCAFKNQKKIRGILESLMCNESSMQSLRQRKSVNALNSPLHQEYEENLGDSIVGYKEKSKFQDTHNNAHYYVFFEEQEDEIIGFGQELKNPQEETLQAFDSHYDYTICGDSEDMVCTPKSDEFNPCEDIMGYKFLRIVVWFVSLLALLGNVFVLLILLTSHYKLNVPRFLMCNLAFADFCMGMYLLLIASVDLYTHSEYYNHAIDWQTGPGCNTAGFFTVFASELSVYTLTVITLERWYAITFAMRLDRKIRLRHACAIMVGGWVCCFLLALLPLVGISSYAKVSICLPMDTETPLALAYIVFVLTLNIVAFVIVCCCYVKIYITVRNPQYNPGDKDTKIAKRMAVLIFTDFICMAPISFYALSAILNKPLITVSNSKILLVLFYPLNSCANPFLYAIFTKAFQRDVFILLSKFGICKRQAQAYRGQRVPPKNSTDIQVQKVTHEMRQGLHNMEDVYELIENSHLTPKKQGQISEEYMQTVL
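Freshly harvested TSHR cells receive pin-tooled compound, then EC80 TSH at 4nM final. After 2 hours at 37 deg C, antibody in lysis buffer and cAMP-d2 are added; 30 minutes at ambient temperature precede the HTRF read.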
RORg inh: blocks mouse ROR gamma transcriptional activity | P51450 | Drosophila S2 Gal4-RORgamma UAS-luciferase reporter, 20 h | Potency, µM (doses to about 53.6 µM), without a hit: top-dose activity change, negative = inhibition, actives largely listed as inhibitors | 310,000 compounds, 5.4% hits | AID 2551; note: potency is the fitted concentration of half-maximal effect; nearly all actives have a fitted effect of over 60% in size
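In this cell-based reporter format, copper sulfate (700 uM final) drives Gal4–ROR gamma fusion expression from a metallothionein promoter in Drosophila Schneider cells; compounds preincubated 1 hr, reporter read after 20 hr at ambient temperature.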
ELG1 repair inh: blocks ELG1-dependent DNA repair in HEK293T cells; HEK293T ELG1-luciferase reporter, luminescence, 16 h; DNA damage induced by 5-fluorouridine; Potency, µM (titrated, usually from 46.1 µM), for the others: at the highest dose activity change, negative = inhibition, actives largely listed as inhibitors; 330,000 compounds, 2.3% hits; AID 504467; note: potency is the fitted concentration of half-maximal effect; nearly all actives have a fitted effect of over 55% in size
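5-Fluorouridine DNA damage + compound/DMSO, 2,000 cells/well, 16 h, 37 °C/5% CO2. ONE-Glo, 30 min RT, luminescence. Readout = decrease in reporter signal.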
FBPA coupling cs: coupling enzyme interference in Giardia aldolase counter-screen; coupling enzyme system counterscreen, AmpLite Red fluorescence; activity change, negative = inhibition, % at 58.2 µM, hits read low; 290,000 compounds, 0.67% hits; in the data active = activity change below about -30%
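Fluorescence at 525 nm excitation and 598 nm emission measured inhibition of the coupled detection system without aldolase. Compounds (at 57.5 uM final) were preincubated 10 min at room temperature with coupling enzyme reagent before a 20 min substrate/AmpLite Red step.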
VP16 counter: Gal4-VP16 reporter inhibition counter-screen | Drosophila S2 Gal4-VP16 UAS-luciferase, luminescence, 20 h | Potency, µM (doses to about 53.6 µM), for the others: top-dose activity, negative = inhibition, usual class: inhibitors | 310,000 compounds, 3.5% hits;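 note: Gal4-VP16 expression switched on by copper sulfate through the metallothionein promoter; potency is the fitted concentration of half-maximal effect; nearly all actives have a fitted effect of over 50% in size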
The depositor's hits bear a star; ? = inconclusive; . = no result given; [ ] = remark or other dose. Hits are enriched below; roughly 8% of the tested compounds scored in any of these assays. Unless noted, calls come from the whole dose curve; as a rule, active = well fitted curve in the direction sought with a large enough effect; inconclusive = small, poorly fitted or top-dose-only effect, or another doubt; inactive = no such curve, though single readings can be large; an effect the other way counts as inactive or inconclusive. % is set by controls: 0 for no effect and ±100 for the full control effect.

SMILES	TSHR antagonist	RORg inh	ELG1 repair inh	FBPA coupling cs	VP16 counter
C#CC(=O)N(c1cccc(OC)c1)C(C(=O)NC1CCCC1)c1cccs1 (stereo not given)	?	1.6µM*	21µM*	1	5µM*
O=C(O)COn1c(-c2ccc(Cl)cc2)nc2ccc(Cl)cc21	-9	1%	?	-27	0%
CCOC(=O)N1CCN(C(=O)CCCCCn2c(=S)[nH]c3cc4c(cc3c2=O)OCO4)CC1	7	-30%	?	3	-4%
O=C(O)C1NCCN(C(=O)c2ccc3c(ccc4ccccc43)c2)C1C(=O)O (stereo not given)	.	-6%	.	0	-9%
O=C(COC(=O)c1ccc(NC(=O)C2CC=CCC2C(=O)O)cc1)c1ccccc1 (stereo not given)	-6	-2%	-8%	8	9%
COc1ccc(NC(=S)Nc2cccc([N+](=O)[O-])c2)cc1	7	13µM*	-3%	2	-30%
O=C(CCSc1nc2ccccc2o1)Nc1ccccc1	2	1%	7%	-2	-3%
N#C/C(=C/c1ccc(N2CCCCCC2)o1)c1ccc(Cl)cc1	-14	7.1µM*	?	-20	7.1µM*
CCCCCC(=O)NNC(=O)c1c(O)c2ccccc2n(CC)c1=O	-18	43%	5%	-1	1%
O=C(Nc1cccc(CNCCc2c[nH]c3ccccc23)c1)c1ccccc1Cl	-6	-4%	16%	-2	9%
COC(=O)c1[nH]c2cc(OC)ccc2c1NC(=O)CN1CCOCC1	6	?	-23%	3	7%
Cc1cc2cc(CNC(=O)c3ccc(Br)o3)ccc2[nH]1	-4	-15%	2%	-4	1%
CC(=Nc1ccc(O)cc1)c1sc2ccccc2c1O	-13	19%	?	1	-11%[0.365 µM]
S=c1[nH]nc(-c2ccccc2)n1/N=C/c1ccc(Cl)cc1	-6	1.1µM*	-9%	5	?
Cc1ccc(/C=N/NC(=O)c2nnn(-c3nonc3N)c2CSc2ccccc2)s1	-15	4µM*	?	-4	5µM*
C[C@H](CO)N1C[C@H](C)[C@@H](CN(C)Cc2ccccc2)Oc2ccc(NC(=O)Cn3cnnn3)cc2C1=O	15	.	9%	.	.
O=C(Cc1csc(Nc2nc(=S)[nH]c3ccccc23)n1)NCc1ccccc1Cl	47	6%	7%	2	-5%
OC(CNCCC1C=Nc2ccccc21)Cn1c2ccc(Cl)cc2c2cc(Cl)ccc21 (stereo not given)	5	?	?	-4	13µM*
COc1cc(/C=N/n2cnn(Cc3ccccc3Cl)c2=S)cc(OC)c1OC	-7	42%	23µM*	0	?
CC(C)CC(=O)OC1C(N2CCOCC2)c2c(ccc(/C=C/C(=O)N3CCOCC3)c2O)OC1(C)C (stereo not given)	12	?	16µM*	0	-1%
COc1ccc(CCn2nnnc2C2(c3ccc(C)cc3)CC2)cc1	12	.	.	.	.
CC1(C)CC2(C)OC(=N)C1(C#N)C2(C#N)C#N (stereo not given)	25	7.9µM*	0%	1	?
CCN1/C(=C\C(=S)Nc2ccccc2)Sc2ccccc21	13	4µM*	?	-2	?
CC(=O)OCC1(C)CN(c2ccccc2)N(C(C)=O)C1=O (stereo not given)	-1	14%	-13%	0	-6%
OC[C@@H](O)C(O[C@@H]1O[C@@H](CO)[C@H](O)[C@H](O)[C@H]1O)[C@H](O)[C@@H](O)CO (stereo not given in full)	.	-19%[10 µM]	.	.	7%
SMILES	TSHR antagonist	RORg inh	ELG1 repair inh	FBPA coupling cs	VP16 counter
CCOc1ccc(-c2nc(S(=O)(=O)c3ccccc3)c(NCc3cccnc3)o2)cc1	-1	4%	15µM*	-6	-14%
COc1cc(-c2nnc(COC(=O)c3nn(CC(C)C)c(=O)c4ccccc34)o2)cc(OC)c1OC	-10	.	1%	.	.
NCCCCCCCCCCNCCCN	.	-5%	.	0	10%
Nc1cc(S(=O)(=O)Nc2ccc(Cl)cc2)ccc1N1CCOCC1	-16	4%	15µM*	2	16µM*
CC(C)C[C@@H](CC(=O)N[C@H](CC(=O)N[C@@H]1CCNC[C@H]1C(=O)N[C@H](CC(=O)N[C@@H](CCC(=O)O)CC(=O)O)CC(C)C)C(C)C)NC(=O)[C@@H]1CNCC[C@H]1N	.	-15%	.	0	4%
Cc1ccc(/C([O-])=C(/C(=S)Nc2ccc(SC(F)F)cc2)[n+]2ccccc2)cc1[N+](=O)[O-]	18	2%	-10%	-31*	-3%
Cc1ccc(N2CC(C(=O)OCC(=O)Nc3ccccc3C)CC2=O)cc1 (stereo not given)	45	.	24%	.	.
Cc1ccc(S(=O)(=O)NCCC(=O)N2CCC(C)CC2)cc1	-3	.	-10%	.	.
COc1ccc(/C=N/Nc2nnc(-c3ncc[nH]3)c3ccccc23)cc1	-20	2.8µM*	?	2	4.5µM*
COc1ccc(NC(=S)NCCC2=CCCCC2)cc1OC	3	2.5µM*	?	1	13µM*
O=C(Nc1cccc(NC(=O)c2cccc(Cl)c2)c1)c1cccnc1	5	14%	-11%	-4	-13%
Cc1cc(N/N=C(/CCC(=O)O)C(=O)O)nc2ccccc12	11	-30%	9%	1	4%
COc1ccc2cc(CO)c3cc(OC)c(OC)cc3c2c1	-9	.	8.2µM*	.	.
O=[N+]([O-])c1cc(S(=O)(=O)N2CCCCCC2)ccc1F	-12	5.6µM*	?	15	4.5µM*
C=CCn1c(SCC(=O)Nc2ccc(O)cc2)nc2sc(CC)cc2c1=O	1	8%	?	6	7%
CNc1ncncc1-c1ccccc1OC	.	-1%	.	3	1%
CC(C)(C)C(=O)NC(=S)Nc1ccc(Cc2ccncc2)cc1	-27	13µM*	?	2	13µM*
Cc1cccc(CNC(=O)C2CCC(=O)N(C3CCCCCC3)C2)c1 (stereo not given)	4	-24%	?	.	-1%
COCCNC(=O)CN(Cc1ccccc1)S(=O)(=O)c1ccc2nc(C)sc2c1	0	-2%	17%	-3	-9%
CC1=C(C(=O)Nc2ccccc2)C(c2ccc(C)cc2)N=C(Nc2nc3ccccc3o2)N1 (stereo not given)	3	?	?	5	11µM*
CCOc1ccccc1NC(=S)NC1CC2CCC1C2 (stereo not given)	-2	2.8µM*	?	3	7.1µM*
O=C(/C=C/c1c(Cl)cccc1Cl)n1cccn1	7	?	-19%	5	11µM*
Cc1cccc(NC(=S)NCc2cccs2)c1C	-2	3.5µM*	-8%	5	10µM*
CCOC(=O)c1c(C)[nH]c(C(=O)CSc2nnc(-c3ccncc3)n2CC)c1C	1	-6%	?	-6	-4%

Assay outcomes as filed in PubChem BioAssay.
